Reference: the supplement of paper PMC11732987, “Enantioselective OTUD7B fragment discovery through chemoproteomics screening and high-throughput optimisation” (Communications Chemistry, 2025)

What was measured:
Experiment in all cases: log2 ratio of Biotin-Ahx-Ub-VS probe labelling (fragment/DMSO); higher = less target engagement (more negative = stronger competition), active = hit call of the paper (q ≤ 0.05, log2 ratio ≤ -1)
Conditions in all cases: compound concentration: 200 uM; treatment time: 3 h
[1] = molecular target: T1, USP42 (UniProt Q9H9J4)
T1 sequence (whole entry): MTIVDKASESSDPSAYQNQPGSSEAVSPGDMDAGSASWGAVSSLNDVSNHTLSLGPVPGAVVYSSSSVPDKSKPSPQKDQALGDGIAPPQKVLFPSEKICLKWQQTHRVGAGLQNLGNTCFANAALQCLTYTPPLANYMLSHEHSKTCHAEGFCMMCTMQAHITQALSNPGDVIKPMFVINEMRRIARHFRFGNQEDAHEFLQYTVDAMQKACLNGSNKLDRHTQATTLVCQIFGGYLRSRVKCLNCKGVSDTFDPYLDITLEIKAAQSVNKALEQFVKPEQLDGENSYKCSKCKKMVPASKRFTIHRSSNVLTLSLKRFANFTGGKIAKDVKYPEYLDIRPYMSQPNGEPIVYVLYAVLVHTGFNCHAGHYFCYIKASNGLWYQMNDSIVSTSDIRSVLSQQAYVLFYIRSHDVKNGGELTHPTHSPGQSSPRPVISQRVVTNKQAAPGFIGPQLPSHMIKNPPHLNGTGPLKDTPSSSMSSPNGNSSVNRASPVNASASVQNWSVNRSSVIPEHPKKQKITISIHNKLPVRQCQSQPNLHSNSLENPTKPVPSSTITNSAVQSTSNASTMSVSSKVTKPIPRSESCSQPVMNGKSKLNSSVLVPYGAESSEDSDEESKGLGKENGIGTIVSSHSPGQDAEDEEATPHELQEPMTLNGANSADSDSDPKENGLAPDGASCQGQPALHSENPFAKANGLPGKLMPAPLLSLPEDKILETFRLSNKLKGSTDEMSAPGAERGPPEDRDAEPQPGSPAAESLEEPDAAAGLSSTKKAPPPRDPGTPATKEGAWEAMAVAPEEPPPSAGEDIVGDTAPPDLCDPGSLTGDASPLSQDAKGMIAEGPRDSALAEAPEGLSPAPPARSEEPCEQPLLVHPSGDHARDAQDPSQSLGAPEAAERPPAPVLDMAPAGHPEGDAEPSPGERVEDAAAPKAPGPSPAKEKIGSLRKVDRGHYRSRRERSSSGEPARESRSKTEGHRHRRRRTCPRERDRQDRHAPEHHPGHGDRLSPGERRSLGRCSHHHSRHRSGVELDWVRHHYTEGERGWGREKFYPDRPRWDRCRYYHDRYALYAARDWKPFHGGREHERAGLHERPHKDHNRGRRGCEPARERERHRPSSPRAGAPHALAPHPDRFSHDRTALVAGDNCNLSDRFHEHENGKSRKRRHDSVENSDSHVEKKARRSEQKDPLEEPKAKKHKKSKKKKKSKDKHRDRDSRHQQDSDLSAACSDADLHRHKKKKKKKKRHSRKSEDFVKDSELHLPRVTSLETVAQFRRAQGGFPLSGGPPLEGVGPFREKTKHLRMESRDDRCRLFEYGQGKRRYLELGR
Summary of the method: (§1)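 Labelled DUBs from HEK293T lysate were NeutrAvidin-enriched, digested with LysC and trypsin, and run by diaPASEF LC-MS/MS. Before that, each 495 µg sample in Tris/CHAPS/IGEPAL buffer with protease inhibitors was treated in triplicate with fragment at 200 µM or vehicle for 3 h, then with Biotin-Ahx-Ub-VS at 0.5 µM final for 1 h. Values are average log2 ratios of fragment over vehicle by unpaired t-test, based on global-median-normalised Spectronaut label-free quantities from proteins with ≥2 unique peptides.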

[2] = molecular target: USP46 (UniProt P62068)
Summary of the method: as §1

[3] = molecular target: T2, USP47 (UniProt Q96K76)
T2 sequence (whole entry): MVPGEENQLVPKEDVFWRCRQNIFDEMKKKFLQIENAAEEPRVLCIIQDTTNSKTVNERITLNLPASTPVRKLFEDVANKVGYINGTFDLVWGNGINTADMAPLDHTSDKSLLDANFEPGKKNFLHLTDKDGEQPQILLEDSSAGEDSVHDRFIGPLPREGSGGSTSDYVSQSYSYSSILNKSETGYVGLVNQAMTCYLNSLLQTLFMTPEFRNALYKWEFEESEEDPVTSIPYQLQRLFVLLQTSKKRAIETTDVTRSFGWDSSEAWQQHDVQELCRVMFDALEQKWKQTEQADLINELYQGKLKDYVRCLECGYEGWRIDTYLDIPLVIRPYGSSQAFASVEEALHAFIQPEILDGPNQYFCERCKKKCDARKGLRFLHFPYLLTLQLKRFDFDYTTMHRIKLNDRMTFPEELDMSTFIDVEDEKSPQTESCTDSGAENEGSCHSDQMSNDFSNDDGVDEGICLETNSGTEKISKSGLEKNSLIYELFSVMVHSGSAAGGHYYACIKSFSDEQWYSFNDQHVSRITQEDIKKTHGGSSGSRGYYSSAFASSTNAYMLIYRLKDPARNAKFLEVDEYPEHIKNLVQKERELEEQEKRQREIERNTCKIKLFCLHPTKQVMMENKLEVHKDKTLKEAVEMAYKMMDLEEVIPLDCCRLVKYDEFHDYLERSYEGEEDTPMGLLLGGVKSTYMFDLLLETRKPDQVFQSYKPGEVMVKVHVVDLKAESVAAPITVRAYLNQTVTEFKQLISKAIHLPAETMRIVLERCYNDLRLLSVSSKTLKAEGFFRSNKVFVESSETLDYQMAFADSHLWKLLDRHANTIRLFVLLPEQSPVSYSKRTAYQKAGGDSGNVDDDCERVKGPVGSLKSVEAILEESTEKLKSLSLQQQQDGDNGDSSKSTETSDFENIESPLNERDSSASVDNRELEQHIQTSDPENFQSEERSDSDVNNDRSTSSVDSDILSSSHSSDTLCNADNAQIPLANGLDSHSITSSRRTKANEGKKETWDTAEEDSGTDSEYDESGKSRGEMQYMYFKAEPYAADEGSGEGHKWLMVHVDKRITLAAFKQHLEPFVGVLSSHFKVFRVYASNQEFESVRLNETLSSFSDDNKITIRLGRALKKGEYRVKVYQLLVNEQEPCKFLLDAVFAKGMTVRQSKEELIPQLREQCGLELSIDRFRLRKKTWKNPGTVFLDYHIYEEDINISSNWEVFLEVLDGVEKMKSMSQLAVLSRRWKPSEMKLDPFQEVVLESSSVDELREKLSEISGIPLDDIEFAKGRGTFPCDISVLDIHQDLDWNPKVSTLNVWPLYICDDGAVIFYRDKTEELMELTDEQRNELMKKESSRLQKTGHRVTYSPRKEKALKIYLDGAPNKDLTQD
Summary of the method: as §1

[4] = molecular target: T3, USP48 (UniProt Q86UV5)
T3 sequence (whole entry): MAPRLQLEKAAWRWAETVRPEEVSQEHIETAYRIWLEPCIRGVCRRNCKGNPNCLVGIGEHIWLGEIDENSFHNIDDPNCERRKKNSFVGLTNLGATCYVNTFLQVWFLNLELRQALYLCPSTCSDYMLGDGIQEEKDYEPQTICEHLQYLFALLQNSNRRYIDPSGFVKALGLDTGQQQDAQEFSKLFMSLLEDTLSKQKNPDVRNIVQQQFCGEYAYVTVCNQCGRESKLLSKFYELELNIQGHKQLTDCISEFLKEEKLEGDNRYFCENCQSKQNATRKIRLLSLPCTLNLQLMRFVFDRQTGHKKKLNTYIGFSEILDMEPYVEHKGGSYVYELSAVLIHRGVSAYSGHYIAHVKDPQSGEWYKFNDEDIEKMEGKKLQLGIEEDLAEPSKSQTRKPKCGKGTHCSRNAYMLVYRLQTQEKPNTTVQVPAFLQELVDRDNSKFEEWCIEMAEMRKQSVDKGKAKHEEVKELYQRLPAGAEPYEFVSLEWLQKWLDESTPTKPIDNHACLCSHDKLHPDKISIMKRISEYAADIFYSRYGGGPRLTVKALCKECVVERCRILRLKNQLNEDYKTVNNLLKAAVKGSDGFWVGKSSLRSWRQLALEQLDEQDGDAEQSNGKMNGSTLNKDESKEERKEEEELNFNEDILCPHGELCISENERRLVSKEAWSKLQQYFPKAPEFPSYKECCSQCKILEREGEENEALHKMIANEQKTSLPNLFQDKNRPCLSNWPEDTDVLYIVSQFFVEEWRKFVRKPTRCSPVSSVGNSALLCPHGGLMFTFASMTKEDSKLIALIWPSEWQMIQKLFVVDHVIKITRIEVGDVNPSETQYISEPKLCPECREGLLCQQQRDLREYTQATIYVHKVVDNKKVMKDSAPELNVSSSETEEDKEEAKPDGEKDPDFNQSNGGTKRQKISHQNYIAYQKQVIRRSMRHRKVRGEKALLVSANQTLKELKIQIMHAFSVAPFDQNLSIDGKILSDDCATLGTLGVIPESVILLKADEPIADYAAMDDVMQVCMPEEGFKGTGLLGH
Summary of the method: as §1

[5] = molecular target: T4, USP5 (UniProt P45974)
T4 sequence (whole entry): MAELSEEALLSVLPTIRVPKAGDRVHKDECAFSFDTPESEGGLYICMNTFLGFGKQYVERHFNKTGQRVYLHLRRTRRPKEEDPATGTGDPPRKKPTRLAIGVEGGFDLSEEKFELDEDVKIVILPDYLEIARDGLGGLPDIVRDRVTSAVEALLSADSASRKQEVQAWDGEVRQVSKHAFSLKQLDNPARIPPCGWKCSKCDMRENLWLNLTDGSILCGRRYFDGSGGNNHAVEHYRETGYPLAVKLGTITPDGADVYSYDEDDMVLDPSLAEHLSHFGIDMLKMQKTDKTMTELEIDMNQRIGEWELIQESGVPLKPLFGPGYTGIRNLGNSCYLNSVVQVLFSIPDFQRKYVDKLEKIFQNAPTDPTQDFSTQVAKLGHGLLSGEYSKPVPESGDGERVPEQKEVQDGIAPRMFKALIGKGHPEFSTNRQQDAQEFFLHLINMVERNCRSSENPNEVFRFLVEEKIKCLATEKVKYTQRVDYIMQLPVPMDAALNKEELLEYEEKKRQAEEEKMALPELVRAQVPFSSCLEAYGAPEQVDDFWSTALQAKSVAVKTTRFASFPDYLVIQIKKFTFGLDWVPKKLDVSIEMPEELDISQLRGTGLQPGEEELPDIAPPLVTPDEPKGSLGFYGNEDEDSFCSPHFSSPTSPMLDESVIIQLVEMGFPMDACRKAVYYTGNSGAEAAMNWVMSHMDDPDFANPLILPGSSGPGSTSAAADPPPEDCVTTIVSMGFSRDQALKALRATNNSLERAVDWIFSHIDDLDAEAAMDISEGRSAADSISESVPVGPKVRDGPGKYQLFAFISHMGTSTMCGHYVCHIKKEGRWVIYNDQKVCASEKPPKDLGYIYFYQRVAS
Summary of the method: as §1

[6] = molecular target: USP54 (UniProt Q70EL1)
Summary of the method: as §1

[7] = molecular target: USP7 (UniProt Q93009)
Summary of the method: as §1

[8] = molecular target: T5, USP8 (UniProt P40818)
T5 sequence (whole entry): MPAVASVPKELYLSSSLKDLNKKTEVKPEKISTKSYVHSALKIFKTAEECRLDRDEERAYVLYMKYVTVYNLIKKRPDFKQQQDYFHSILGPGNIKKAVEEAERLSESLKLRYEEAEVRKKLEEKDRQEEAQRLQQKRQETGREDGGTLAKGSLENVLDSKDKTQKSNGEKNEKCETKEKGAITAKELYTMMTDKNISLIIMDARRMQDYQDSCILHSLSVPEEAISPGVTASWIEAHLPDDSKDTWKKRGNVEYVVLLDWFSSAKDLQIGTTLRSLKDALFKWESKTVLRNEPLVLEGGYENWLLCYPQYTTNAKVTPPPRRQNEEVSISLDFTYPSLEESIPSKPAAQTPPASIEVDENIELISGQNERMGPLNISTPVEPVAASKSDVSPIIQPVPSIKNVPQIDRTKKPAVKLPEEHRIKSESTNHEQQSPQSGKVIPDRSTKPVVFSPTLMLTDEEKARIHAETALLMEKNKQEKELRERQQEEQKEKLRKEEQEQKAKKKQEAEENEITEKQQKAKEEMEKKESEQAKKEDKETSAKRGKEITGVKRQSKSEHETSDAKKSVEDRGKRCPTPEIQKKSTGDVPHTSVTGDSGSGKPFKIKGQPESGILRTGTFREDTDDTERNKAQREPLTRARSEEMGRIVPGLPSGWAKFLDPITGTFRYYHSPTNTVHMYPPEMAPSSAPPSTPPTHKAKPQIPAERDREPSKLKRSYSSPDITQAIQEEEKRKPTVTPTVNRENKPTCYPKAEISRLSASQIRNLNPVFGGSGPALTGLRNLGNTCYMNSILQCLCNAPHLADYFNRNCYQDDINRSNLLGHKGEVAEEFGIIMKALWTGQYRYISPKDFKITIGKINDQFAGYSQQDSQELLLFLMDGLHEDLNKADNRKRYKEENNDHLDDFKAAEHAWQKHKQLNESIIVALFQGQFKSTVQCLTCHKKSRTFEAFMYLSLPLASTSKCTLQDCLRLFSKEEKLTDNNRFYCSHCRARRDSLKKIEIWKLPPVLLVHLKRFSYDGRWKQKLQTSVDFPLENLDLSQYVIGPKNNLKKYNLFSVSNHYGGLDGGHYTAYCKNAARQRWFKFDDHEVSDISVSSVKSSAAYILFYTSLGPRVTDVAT
Summary of the method: as §1

Measured: log2 ratio of Biotin-Ahx-Ub-VS probe labelling

Sequence of USP46 (P62068 whole entry): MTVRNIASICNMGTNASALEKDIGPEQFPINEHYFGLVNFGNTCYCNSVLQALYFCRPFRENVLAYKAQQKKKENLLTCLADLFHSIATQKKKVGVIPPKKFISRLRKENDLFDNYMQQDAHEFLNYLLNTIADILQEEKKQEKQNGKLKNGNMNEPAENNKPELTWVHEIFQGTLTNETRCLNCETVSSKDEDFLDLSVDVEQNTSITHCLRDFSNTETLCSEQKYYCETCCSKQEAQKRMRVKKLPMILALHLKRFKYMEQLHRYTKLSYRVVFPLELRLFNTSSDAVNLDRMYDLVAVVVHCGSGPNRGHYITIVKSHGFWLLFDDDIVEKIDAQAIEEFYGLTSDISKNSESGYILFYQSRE
Sequence of USP54 (Q70EL1 whole entry): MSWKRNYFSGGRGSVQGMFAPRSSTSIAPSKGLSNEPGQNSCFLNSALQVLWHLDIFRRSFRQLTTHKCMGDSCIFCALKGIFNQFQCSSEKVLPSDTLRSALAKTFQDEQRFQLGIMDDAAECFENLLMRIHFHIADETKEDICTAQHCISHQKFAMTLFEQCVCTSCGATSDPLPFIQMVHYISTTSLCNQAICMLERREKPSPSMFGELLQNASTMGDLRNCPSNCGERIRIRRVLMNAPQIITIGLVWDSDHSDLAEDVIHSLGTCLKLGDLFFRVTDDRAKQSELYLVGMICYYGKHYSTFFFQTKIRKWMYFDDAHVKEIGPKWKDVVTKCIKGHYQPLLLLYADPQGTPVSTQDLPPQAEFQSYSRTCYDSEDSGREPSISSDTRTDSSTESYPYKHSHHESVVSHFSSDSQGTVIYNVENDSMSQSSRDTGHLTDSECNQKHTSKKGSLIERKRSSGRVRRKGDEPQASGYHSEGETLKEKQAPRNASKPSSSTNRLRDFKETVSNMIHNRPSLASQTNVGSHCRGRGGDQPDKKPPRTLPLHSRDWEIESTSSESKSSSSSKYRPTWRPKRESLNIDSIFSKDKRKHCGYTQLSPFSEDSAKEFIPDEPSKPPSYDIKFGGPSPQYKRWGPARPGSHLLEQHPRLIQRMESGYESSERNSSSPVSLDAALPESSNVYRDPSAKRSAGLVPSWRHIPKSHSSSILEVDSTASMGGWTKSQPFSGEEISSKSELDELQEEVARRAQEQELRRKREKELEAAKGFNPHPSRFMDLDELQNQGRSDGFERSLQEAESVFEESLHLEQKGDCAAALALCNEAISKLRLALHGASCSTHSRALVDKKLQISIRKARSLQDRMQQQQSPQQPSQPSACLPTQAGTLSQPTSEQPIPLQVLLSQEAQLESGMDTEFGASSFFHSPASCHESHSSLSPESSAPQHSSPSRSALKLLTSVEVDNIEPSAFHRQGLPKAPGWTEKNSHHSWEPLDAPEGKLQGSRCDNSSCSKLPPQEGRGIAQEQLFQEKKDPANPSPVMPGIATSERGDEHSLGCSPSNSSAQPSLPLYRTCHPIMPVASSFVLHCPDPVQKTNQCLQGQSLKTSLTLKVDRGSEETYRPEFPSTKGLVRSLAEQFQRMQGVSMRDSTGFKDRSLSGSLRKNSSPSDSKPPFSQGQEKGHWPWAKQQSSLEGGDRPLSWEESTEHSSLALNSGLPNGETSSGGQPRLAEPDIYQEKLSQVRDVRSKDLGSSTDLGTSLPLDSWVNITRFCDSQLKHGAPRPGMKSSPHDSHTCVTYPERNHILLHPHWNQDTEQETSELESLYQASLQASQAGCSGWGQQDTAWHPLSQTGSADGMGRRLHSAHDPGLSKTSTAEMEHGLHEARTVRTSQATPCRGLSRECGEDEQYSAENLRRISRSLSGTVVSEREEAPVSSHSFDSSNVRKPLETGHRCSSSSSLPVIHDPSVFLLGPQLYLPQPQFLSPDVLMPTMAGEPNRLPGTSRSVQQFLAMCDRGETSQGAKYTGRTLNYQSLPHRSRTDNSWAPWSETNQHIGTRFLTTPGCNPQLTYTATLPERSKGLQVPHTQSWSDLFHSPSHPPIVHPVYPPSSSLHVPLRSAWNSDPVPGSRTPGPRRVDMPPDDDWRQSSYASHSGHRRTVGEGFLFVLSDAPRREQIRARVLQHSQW
Sequence of USP7 (Q93009 whole entry, looked up): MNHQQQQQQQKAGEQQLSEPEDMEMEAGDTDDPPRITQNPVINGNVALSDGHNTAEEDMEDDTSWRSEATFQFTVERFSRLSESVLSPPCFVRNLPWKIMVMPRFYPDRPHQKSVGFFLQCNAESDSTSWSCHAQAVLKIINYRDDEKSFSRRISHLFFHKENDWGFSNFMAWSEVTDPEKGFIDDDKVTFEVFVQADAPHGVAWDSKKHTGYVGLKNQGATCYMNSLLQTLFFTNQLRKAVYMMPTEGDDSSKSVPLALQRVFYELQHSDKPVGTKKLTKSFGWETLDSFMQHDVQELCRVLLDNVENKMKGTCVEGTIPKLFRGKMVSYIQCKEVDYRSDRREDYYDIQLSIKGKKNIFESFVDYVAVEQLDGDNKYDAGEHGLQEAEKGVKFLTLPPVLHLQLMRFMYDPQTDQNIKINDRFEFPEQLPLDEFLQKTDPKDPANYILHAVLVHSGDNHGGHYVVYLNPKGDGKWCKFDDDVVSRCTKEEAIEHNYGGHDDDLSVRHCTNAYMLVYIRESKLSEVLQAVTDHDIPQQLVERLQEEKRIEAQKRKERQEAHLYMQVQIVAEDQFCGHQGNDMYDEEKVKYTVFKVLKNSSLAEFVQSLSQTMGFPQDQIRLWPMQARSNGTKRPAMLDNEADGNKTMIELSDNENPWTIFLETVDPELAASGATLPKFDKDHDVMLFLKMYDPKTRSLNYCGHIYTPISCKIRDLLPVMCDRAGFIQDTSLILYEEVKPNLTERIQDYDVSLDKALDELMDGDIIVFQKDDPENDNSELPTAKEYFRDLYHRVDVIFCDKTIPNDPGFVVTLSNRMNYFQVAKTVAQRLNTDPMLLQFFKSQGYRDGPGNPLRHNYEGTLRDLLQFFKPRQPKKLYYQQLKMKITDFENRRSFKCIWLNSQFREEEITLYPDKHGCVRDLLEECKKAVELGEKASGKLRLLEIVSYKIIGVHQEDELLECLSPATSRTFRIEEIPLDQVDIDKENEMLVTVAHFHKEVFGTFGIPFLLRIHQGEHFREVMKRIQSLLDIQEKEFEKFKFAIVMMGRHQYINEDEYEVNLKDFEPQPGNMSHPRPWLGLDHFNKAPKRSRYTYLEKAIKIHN

CC(NC(=O)CCl)c1csc(-c2ccccc2)n1.Cl (stereo not drawn)
inactive: [1] -0.201 | [2] -0.41 | [3] 0.0356 | [4] -0.587 | [5] -0.0456 | [6] 0.348 | [7] -0.457 | [8] -0.318
